This passage reports binding signal results from paper PMC7862700, “An all-to-all approach to the identification of sequence-specific readers for epigenetic DNA modifications on cytosine”.

What all share (test): DAPPL (digital affinity profiling via proximity ligation, sequencing); 10 mM Tris-HCl pH 7.5, 50 mM NaCl, 1 mM DTT, 4% glycerol, room temperature, 30 min; GST-TFs on glutathione beads, 16-mer random dsDNA library, 0.1% formaldehyde crosslink after washing; high values mean tight binding
The target of experiment [1] is T1, FLI1 (Homo sapiens, UniProt Q01543 1-452).
T1 sequence: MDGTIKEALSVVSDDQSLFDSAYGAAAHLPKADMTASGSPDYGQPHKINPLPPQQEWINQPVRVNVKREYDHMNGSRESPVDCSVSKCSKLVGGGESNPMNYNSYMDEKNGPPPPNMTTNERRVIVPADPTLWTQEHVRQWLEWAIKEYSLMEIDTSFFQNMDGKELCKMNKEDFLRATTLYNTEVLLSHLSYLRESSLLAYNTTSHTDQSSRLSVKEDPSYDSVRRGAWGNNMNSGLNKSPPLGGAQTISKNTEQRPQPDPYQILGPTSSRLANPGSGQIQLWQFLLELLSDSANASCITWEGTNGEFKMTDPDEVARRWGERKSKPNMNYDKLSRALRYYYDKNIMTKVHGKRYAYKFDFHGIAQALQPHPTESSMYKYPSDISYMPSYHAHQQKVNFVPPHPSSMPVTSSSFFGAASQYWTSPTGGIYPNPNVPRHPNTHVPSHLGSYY
The settings on record: protein: recombinant; tags: N-terminal GST; dsDNA, one strand shown. The method, boiled down: (§1)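 In yeast, human transcription factors were expressed with a GST fusion, then pulled down on glutathione beads and given DNA barcodes. Pooled with a tag-only sample, they were exposed to 200 nmole of a 16-mer random double-stranded DNA library (Tris/NaCl/DTT/glycerol buffer, room temperature, 30 min), washed, crosslinked with 0.1% formaldehyde, proximity-ligated using BsaI/T4 ligase for 1 h at 37 °C, PCR-amplified and read on an Illumina NextSeq500. Each hexamer's frequency of reads for a factor, divided by the matching frequency for the tag-only sample, gives the binding signal.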

Experiment [2] deals with T2, ELK1 (Homo sapiens, UniProt P19419 1-428).
T2 sequence: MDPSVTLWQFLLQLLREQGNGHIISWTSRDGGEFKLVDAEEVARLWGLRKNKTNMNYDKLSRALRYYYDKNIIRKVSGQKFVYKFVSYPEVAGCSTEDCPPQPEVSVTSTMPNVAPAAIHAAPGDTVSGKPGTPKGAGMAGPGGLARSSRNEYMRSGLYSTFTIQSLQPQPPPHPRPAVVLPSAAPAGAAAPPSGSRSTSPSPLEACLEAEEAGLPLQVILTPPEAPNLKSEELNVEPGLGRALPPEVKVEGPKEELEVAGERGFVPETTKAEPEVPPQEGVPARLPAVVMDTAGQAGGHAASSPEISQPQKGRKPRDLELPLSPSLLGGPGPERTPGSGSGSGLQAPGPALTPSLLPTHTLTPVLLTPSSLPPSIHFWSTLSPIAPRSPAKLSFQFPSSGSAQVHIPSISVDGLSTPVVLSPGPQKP
The settings on record: protein: recombinant; tags: N-terminal GST; dsDNA, one strand shown. In a few lines: as §1

Experiment [3] deals with T3, GABPA (Homo sapiens, UniProt Q06546 1-454).
T3 sequence: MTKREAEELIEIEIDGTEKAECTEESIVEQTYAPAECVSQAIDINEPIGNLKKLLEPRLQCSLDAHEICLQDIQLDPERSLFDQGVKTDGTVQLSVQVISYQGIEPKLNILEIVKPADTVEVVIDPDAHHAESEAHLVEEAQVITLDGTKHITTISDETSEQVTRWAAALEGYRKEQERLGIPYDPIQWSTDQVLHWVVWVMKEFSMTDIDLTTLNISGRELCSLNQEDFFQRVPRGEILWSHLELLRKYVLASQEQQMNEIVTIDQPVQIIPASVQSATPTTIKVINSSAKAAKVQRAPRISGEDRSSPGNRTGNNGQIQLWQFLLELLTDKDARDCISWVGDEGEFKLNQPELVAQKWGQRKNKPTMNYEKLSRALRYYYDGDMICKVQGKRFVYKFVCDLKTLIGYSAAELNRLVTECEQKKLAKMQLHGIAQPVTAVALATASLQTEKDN
The settings on record: protein: recombinant; tags: N-terminal GST; dsDNA, one strand shown. In a few lines:
as §1

Experiment [4] addresses T4, ERG (Homo sapiens, UniProt P11308 1-479).
T4 sequence: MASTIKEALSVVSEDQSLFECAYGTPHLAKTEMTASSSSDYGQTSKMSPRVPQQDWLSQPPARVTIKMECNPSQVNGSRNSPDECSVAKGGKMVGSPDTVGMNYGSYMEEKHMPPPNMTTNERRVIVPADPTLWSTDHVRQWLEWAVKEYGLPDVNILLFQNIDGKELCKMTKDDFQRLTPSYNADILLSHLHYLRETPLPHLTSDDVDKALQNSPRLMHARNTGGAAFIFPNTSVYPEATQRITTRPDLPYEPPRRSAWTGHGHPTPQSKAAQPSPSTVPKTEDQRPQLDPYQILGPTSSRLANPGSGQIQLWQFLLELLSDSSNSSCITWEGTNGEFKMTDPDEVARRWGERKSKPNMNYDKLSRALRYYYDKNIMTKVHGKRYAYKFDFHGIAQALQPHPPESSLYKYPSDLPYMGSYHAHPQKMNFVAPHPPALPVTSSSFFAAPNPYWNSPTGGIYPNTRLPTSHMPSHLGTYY
The following applies: protein: recombinant; tags: N-terminal GST; dsDNA, one strand shown. The method, boiled down: as §1

Experiment [5] has as its target ELF1 (Homo sapiens, UniProt P32519 1-619). The following applies: protein: recombinant; tags: N-terminal GST; dsDNA, one strand shown. The method, boiled down:
as §1

Experiment [6] has as its target T5, EHF (Homo sapiens, UniProt Q9NZC4 1-300).
T5 sequence: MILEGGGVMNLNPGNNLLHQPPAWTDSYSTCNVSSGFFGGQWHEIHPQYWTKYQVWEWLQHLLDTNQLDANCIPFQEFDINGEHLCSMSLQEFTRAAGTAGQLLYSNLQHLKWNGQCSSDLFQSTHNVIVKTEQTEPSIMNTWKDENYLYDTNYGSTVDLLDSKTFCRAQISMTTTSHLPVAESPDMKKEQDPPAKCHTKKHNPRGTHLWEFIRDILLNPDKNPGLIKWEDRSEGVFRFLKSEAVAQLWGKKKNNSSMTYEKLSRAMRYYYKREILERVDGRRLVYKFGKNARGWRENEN
The settings on record: protein: recombinant; tags: N-terminal GST; dsDNA, one strand shown. In a few lines: as §1

For experiment [7], the target named is SPI1 (Homo sapiens, UniProt P17947 1-270). The settings on record: protein: recombinant; tags: N-terminal GST; dsDNA, one strand shown. In a few lines:
as §1

Experiment [8] addresses SPIB (Homo sapiens, UniProt Q01892 1-262). The following applies: protein: recombinant; tags: N-terminal GST; dsDNA, one strand shown. The method, boiled down:
as §1

Experiment [9] concerns the target T6, ELK3 (Homo sapiens, UniProt P41970 1-407).
T6 sequence: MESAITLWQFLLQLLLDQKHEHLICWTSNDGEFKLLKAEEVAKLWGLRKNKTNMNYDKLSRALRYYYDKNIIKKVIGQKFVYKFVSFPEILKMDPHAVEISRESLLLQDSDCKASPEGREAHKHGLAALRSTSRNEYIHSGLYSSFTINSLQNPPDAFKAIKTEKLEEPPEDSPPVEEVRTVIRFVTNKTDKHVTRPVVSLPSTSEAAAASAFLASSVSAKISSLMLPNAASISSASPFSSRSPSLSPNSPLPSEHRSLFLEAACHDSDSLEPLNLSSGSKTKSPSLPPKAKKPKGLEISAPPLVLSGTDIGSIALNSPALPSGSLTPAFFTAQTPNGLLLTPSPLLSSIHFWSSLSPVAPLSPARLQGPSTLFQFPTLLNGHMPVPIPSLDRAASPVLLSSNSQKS
The settings on record: protein: recombinant; tags: N-terminal GST; dsDNA, one strand shown. In a few lines:
as §1

Experiment [10] deals with T7, FEV (Homo sapiens, UniProt Q99581 1-238).
T7 sequence: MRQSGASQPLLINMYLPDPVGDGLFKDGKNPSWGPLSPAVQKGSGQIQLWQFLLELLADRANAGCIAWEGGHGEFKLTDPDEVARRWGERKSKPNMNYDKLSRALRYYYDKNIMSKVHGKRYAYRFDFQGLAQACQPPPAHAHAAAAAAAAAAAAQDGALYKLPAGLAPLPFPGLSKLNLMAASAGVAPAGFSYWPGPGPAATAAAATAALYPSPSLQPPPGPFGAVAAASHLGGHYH
The following applies: protein: recombinant; tags: N-terminal GST; dsDNA, one strand shown. In a few lines:
as §1

The target of experiment [11] is ETV5 (Homo sapiens, UniProt P41161 1-510). The following applies: protein: recombinant; tags: N-terminal GST; dsDNA, one strand shown. The method, boiled down: as §1
Experiment [12] addresses HSF1 (Homo sapiens, UniProt Q00613 1-529). The settings on record: protein: recombinant; tags: N-terminal GST; chain copies: 3; dsDNA, one strand shown. In a few lines:
as §1

For experiment [13], the target named is T8, SPIC (Homo sapiens, UniProt Q8N5J4 1-248).
T8 sequence: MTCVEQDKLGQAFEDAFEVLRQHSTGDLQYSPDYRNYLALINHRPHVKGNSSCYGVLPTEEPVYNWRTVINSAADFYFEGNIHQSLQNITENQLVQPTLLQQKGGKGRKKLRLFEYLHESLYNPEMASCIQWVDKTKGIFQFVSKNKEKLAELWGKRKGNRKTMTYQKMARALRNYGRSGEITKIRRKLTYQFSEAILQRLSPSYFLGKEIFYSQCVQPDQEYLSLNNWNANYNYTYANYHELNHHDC
The following applies: protein: recombinant; tags: N-terminal GST; dsDNA, one strand shown. In a few lines: as §1

The target in experiment [14] is ELF4 (Homo sapiens, UniProt Q99607 1-663). The following applies: protein: recombinant; tags: N-terminal GST; dsDNA, one strand shown. In a few lines:
as §1

Experiment [15] addresses T9, ELK4 (Homo sapiens, UniProt P28324-2 1-405).
T9 sequence: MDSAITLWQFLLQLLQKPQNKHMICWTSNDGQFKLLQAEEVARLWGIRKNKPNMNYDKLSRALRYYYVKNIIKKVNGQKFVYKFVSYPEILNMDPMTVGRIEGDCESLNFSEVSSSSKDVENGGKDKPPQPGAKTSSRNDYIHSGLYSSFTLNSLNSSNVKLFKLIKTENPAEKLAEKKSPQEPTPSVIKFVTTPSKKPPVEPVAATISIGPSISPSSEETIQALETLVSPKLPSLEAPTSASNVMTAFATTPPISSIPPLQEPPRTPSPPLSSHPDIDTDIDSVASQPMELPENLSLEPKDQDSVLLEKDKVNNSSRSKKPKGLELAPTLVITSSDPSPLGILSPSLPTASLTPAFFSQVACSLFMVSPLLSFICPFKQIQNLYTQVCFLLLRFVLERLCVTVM
The following applies: protein: recombinant; tags: N-terminal GST; dsDNA, one strand shown. In a few lines:
as §1

The target in experiment [16] is T10, ETV2 (Homo sapiens, UniProt O00321 1-342).
T10 sequence: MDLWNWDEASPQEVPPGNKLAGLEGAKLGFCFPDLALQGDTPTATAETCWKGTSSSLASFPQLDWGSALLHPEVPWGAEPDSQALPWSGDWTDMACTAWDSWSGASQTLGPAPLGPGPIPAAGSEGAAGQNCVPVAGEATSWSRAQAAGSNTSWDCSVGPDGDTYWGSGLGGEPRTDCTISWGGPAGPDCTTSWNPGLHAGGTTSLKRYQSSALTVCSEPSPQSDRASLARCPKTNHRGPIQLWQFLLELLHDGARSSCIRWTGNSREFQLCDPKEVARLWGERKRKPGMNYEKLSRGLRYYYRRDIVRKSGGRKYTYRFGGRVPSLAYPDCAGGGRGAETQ
The following applies: protein: recombinant; tags: N-terminal GST; dsDNA, one strand shown. The method, boiled down: as §1

Experiment [17] deals with T11, ELF3 (Homo sapiens, UniProt P78545 1-371).
T11 sequence: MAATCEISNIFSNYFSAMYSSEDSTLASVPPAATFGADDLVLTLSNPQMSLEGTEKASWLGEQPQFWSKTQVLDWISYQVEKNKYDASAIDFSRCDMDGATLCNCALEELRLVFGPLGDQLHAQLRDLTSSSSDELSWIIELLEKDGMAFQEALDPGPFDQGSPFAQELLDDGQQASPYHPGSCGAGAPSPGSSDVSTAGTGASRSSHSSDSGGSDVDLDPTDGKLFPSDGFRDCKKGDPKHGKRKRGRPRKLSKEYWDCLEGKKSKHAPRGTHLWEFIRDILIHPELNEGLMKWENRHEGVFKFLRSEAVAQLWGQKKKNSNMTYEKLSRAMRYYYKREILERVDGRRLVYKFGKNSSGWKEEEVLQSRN
The following applies: protein: recombinant; tags: N-terminal GST; dsDNA, one strand shown. In a few lines:
as §1

In experiment [18] the target is CRX (Homo sapiens, UniProt O43186 1-299). The settings on record: protein: recombinant; tags: N-terminal GST; dsDNA, one strand shown. The method, boiled down:
as §1

Experiment [19] addresses ETV1 (Homo sapiens, UniProt P50549 1-477). The following applies: protein: recombinant; tags: N-terminal GST; dsDNA, one strand shown. In a few lines:
as §1

Sequence of ELF4 (Q99607 whole entry): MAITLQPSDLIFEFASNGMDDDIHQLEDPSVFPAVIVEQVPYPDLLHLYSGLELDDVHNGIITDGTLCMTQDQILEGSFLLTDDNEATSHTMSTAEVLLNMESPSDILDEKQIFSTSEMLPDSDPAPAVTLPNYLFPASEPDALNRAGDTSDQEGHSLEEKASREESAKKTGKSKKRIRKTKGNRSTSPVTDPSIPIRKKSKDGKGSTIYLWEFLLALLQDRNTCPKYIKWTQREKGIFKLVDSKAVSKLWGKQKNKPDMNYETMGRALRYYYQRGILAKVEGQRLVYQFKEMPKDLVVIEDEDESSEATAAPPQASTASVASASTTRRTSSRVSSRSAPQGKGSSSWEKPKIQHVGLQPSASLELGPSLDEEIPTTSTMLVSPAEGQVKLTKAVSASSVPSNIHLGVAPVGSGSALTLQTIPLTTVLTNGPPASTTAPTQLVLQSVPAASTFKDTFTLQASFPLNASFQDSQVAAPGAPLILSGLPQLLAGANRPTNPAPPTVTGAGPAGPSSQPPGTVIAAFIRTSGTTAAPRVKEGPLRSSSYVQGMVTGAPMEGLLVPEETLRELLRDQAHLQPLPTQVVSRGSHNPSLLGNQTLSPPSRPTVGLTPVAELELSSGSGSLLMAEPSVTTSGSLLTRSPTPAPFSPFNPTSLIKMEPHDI
Sequence of ELF1 (P32519 whole entry): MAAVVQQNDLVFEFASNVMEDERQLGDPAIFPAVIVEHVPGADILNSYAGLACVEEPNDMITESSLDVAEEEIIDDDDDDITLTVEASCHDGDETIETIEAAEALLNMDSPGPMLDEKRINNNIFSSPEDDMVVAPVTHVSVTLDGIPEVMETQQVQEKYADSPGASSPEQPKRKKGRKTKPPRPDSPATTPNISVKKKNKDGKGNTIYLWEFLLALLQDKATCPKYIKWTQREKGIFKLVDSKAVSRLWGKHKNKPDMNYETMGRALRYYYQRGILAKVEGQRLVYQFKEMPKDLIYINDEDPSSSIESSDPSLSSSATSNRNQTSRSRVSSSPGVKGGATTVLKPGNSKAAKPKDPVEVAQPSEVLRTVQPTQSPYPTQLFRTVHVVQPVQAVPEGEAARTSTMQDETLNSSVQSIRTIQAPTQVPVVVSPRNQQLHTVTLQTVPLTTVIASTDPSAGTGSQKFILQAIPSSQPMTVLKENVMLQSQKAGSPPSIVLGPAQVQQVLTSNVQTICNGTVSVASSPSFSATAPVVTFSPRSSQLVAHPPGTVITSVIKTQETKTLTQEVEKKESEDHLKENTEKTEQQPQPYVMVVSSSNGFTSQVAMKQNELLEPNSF
Sequence of ETV5 (P41161 whole entry): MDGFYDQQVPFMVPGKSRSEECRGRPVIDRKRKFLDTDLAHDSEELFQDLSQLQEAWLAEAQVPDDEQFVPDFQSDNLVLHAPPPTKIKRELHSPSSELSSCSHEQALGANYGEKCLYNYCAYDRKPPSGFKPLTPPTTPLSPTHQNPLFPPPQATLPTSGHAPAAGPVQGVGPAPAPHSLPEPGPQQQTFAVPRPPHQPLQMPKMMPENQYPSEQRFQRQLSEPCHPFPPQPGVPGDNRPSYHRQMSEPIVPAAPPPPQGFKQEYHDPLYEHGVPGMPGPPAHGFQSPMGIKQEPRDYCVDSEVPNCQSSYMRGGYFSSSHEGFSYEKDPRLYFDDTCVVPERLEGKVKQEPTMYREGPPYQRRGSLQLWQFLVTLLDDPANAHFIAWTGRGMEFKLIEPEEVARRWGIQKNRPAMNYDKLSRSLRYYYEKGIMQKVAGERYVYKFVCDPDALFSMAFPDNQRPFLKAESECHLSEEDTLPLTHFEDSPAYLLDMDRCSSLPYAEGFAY
Sequence of CRX (O43186 whole entry): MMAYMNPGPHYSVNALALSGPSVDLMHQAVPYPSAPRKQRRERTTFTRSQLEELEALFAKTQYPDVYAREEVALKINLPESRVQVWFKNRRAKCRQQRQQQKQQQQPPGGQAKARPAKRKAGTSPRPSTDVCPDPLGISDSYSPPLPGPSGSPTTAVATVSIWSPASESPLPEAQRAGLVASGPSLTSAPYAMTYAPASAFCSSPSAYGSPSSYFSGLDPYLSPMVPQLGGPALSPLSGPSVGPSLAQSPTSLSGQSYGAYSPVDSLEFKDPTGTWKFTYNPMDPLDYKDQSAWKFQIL
Sequence of ETV1 (P50549 whole entry): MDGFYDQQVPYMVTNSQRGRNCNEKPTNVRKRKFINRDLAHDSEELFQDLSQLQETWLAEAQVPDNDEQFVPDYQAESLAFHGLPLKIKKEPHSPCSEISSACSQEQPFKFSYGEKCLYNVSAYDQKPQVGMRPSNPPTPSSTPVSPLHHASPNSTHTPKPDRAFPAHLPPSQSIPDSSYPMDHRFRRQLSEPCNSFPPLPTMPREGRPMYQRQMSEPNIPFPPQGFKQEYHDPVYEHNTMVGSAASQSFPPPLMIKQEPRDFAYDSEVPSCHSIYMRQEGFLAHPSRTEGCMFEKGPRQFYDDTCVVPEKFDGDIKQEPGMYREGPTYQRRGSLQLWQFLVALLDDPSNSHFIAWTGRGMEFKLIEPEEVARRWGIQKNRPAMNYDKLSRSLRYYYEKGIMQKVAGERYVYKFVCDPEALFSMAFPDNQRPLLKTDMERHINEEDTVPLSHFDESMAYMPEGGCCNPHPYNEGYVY
Sequence of HSF1 (Q00613 whole entry): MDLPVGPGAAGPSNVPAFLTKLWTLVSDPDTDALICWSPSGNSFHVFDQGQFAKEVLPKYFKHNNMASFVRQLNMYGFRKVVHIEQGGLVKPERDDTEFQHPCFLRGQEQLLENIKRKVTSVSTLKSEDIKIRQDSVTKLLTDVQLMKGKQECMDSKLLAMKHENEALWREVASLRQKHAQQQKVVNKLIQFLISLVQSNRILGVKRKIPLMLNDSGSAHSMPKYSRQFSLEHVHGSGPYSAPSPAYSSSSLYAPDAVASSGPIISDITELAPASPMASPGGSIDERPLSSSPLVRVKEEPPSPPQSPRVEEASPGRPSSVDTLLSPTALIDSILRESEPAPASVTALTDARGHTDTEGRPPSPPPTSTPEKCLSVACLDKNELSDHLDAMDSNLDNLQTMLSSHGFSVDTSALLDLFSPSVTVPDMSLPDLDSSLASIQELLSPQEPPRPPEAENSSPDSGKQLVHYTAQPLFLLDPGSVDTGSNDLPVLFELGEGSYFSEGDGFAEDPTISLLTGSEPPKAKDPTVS
Sequence of SPIB (Q01892 whole entry): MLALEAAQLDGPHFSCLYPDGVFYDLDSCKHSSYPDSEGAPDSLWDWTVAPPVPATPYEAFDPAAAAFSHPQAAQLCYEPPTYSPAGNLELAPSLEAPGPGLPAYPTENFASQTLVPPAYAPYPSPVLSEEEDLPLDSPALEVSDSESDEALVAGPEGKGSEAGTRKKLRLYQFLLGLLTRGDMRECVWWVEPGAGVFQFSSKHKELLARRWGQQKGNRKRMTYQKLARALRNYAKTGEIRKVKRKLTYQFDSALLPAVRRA

Turning to TCTCAA, the binding signal in [1] is 1.38 fold enrichment (6-mer frequency, TF over GST control); in experiment [2], 1.27 fold enrichment (6-mer frequency, TF over GST control); in experiment [3], 1.27 fold enrichment (6-mer frequency, TF over GST control); in experiment [4], 1.28 fold enrichment (6-mer frequency, TF over GST control); in [5] it was 1.26 fold enrichment (6-mer frequency, TF over GST control); in experiment [6], 1.19 fold enrichment (6-mer frequency, TF over GST control). The binding signal in experiment [7] is 1.22 fold enrichment (6-mer frequency, TF over GST control); in experiment [8] it was 1.33 fold enrichment (6-mer frequency, TF over GST control); in experiment [9], 1.43 fold enrichment (6-mer frequency, TF over GST control); in experiment [10], 1.25 fold enrichment (6-mer frequency, TF over GST control); in experiment [11], 1.3 fold enrichment (6-mer frequency, TF over GST control); in experiment [12], 1.33 fold enrichment (6-mer frequency, TF over GST control). The binding signal in experiment [13] is 1.24 fold enrichment (6-mer frequency, TF over GST control); in experiment [14], 1.35 fold enrichment (6-mer frequency, TF over GST control); in experiment [15] it was 1.25 fold enrichment (6-mer frequency, TF over GST control); in experiment [16] it was 1.34 fold enrichment (6-mer frequency, TF over GST control); in experiment [17], 1.45 fold enrichment (6-mer frequency, TF over GST control); in experiment [18] it was 1.39 fold enrichment (6-mer frequency, TF over GST control). The binding signal in experiment [19] is 1.3 fold enrichment (6-mer frequency, TF over GST control).
